Source: PubChem BioAssay
Calls of active or inactive are those of the source. Unless noted, how the calls were made is not given here.

Assays:
[1] = resazurin metabolic signal in HepG2 cells – cell-based, resazurin fluorescence, 24 h, PK04 Diversity Set, profiling panel (AID 1172); conditions: HepG2 viability, higher = more signal
[2] = budding yeast growth changes without added modifier – OD600, strain BY4716, 24 h, basal condition, primary screen (AID 1173); conditions: S. cerevisiae BY4716 growth, OD600, 24 h; higher = more signal, called active from +8 up or from −8 down
[3] = viability profiling in MM1S myeloma cells – cell-based, resazurin fluorescence, basal, 24 h, PK04 Diversity Set, profiling panel (AID 1174); conditions: higher = more signal, called active from +8 up or from −8 down;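 further: MM1S multiple myeloma cell line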
[4] = target: Dihydroorotate dehydrogenase (quinone), mitochondrial (Plasmodium falciparum (isolate 3D7)) (UniProt Q08210); experiment: inhibition of P. falciparum DHODH – biochemical, C-terminal His tag, absorbance 600 nm, primary screen (AID 1175); conditions: PfDHODH enzyme, DCIP absorbance 600 nm; higher = more signal, called active from +8 up or from −8 down;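 further: recombinant parasite enzyme with a five histidine tag at its C terminus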
[5] = inhibition of PAO1 biofilm formation – strain PAO1, LB-PBS medium, absorbance 600 nm, primary screen (AID 1176); conditions: P. aeruginosa PAO1 growth/biofilm, A600, 12 h; higher = more signal
[6] = growth modulation of vineyard yeast isolate – strain RM11-1a, OD600, basal, 24 h, primary screen (AID 1177);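 further: cultures grown under basal conditions with no added stressor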; conditions: S. cerevisiae RM11-1a growth, OD600, 24 h; higher = more signal, called active from +8 up or from −8 down
[7] = growth of efflux-deficient E. coli DRC39 – strain DRC39, OD650, 24 h, E. coli filamentation inducers, primary screen (AID 1178);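 further: growth measured as culture turbidity by optical density at 650 nm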; conditions: E. coli DRC39 acrAB, higher = more signal, called active from +8 up or from −8 down
[8] = growth of efflux-deficient E. coli DRC39 – strain DRC39, OD650, 48 h, E. coli filamentation inducers, primary screen (AID 1179);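 further: screen aims at cell division blockers that make cells filament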; conditions: E. coli DRC39 delta-acrAB growth, higher = more signal, called active from +8 up or from −8 down
[9] = viability profiling in RPMI8226 myeloma cells – cell-based, resazurin fluorescence, basal, 24 h, PK04 Diversity Set, profiling panel (AID 1180); conditions: higher = more signal;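 further: RPMI8826 multiple myeloma cell line at 5000 cells per well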
[10] = target: E3 ubiquitin-protein ligase XIAP (Homo sapiens) (UniProt P98170); experiment: small molecules binding XIAP protein – biophysical, small-molecule microarray, fluorescence 635 nm, primary screen (AID 1181); conditions: higher = more signal;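 further: score merges 667 nm emission and signal to noise over triplicate slides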
[11] = system: XIP peptide (Xip251-270) binding; experiment: XIP fragment 251-270 binding compounds – biochemical, small-molecule microarray, fluorescence 635/667 nm, 0.1 µg/mL protein, primary screen (AID 1182); conditions: fluorescent protein binding, 635 nm, higher = more signal, called active from +8 up or from −8 down
XIP peptide (Xip251-270) = experiment: compounds binding XIP fragment 251-270 – biochemical, small-molecule microarray, fluorescence 635/667 nm, 0.5 µg/mL protein, primary screen (AID 1183); conditions: fluorescence 635 nm, higher = more signal
[12] = blood-stage malaria parasite viability loss – strain 3D7, DAPI fluorescence, 100 nL, primary screen (AID 1184);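 further: parasites grown inside human red blood cells in medium with human serum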; conditions: P. falciparum 3D7 growth, 3 d, higher = more signal
[13] = target: Homeobox protein Hox-A13 (Mus musculus) (UniProt Q62424); experiment: disruptors of Hoxa13 oligonucleotide interaction – biochemical, fluorescence polarization, labeled oligonucleotide, primary screen (AID 1185); conditions: Hoxa13:DNA binding, 15 min, higher = more signal, called active from +8 up or from −8 down
[14] = blockers of DNA damage checkpoint Chk1 activation – imaging, HeLa, hydroxyurea, phospho-Chk1 antibody, percent positive cells, primary screen (AID 1186); conditions: hydroxyurea-induced phospho-Chk1 immunofluorescence imaging, higher = more signal
[15] = blockers of DNA damage checkpoint Chk1 activation – imaging, HeLa, hydroxyurea, phospho-Chk1 nuclear intensity, primary screen (AID 1187); conditions: hydroxyurea-induced phospho-Chk1 immunofluorescence imaging, higher = more signal

Sequence of E3 ubiquitin-protein ligase XIAP (Homo sapiens) (P98170 whole entry, looked up, the tested form may be a part): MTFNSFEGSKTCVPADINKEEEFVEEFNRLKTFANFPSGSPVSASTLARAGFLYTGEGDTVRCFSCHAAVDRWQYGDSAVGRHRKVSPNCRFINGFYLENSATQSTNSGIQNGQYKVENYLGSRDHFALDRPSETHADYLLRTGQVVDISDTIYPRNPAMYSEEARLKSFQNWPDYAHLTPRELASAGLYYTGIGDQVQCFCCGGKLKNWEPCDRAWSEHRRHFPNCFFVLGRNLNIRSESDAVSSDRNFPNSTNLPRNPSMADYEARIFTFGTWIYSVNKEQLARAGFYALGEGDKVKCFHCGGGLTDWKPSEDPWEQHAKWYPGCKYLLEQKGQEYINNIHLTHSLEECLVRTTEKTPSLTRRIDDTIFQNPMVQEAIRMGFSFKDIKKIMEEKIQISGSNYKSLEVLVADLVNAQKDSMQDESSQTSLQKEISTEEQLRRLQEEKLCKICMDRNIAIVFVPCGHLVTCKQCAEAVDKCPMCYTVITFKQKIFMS
Sequence of Homeobox protein Hox-A13 (Mus musculus) (Q62424 whole entry, looked up): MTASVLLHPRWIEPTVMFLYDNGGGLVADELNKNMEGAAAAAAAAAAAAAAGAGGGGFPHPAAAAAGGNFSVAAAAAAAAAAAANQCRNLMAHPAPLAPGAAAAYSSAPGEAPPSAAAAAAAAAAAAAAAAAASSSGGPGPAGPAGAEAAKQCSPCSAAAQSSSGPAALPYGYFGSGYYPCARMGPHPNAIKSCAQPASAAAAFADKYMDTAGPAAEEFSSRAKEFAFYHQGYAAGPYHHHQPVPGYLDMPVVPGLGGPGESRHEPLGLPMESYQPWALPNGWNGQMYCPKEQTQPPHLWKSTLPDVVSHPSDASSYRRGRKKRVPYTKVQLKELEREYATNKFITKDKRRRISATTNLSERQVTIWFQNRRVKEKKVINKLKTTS
Sequence of Dihydroorotate dehydrogenase (quinone), mitochondrial (Plasmodium falciparum (isolate 3D7)) (Q08210 whole entry, looked up): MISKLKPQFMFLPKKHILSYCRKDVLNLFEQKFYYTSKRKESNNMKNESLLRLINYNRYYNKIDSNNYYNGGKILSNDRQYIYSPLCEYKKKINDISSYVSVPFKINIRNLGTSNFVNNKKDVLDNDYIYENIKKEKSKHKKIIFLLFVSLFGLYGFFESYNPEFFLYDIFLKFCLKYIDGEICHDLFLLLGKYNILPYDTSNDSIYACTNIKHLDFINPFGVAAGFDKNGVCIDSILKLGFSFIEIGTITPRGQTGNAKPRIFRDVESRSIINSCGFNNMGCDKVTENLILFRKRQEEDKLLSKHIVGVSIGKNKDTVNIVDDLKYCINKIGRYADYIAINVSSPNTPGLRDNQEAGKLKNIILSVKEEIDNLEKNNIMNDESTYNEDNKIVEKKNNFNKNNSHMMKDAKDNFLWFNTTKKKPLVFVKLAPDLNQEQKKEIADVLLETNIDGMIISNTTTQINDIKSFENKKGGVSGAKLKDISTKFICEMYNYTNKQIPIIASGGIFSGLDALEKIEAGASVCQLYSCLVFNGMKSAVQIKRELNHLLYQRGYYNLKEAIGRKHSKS

Compound	z-score [1]	z-score [2]	z-score [3]	composite z-score [4]	z-score [5]	z-score [6]	z-score [7]	z-score [8]	z-score [9]	composite z-score [10]	composite z-score [11]	composite z-score (XIP peptide (Xip251-270))	z-score [12]	z-score [13]	z-score [14]	z-score [15]
CC(=O)N1Cc2ccccc2C[C@@]2(N=C(c3ccc(OCCCO)cc3)O[C@H]2c2ccccc2)C1=O	-1.33	-2.24 (inactive)	-4.82 (inactive)	-0.847 (inactive)	1.76 (inactive)	0.372 (inactive)	1.62 (inactive)	1.4 (inactive)	-4.8	0.0651	1.11 (inactive)	0.887	-2.24	-3.3 (inactive)	-0.662 (inactive)	-0.681 (inactive)
O=C1[C@H]2C=C(Br)[C@H](C[C@@H]2OCCOCCO)[C@@]12CO2	-0.0029	1.2 (inactive)	-0.478 (inactive)	0.857 (inactive)	0.379 (inactive)	1.4 (inactive)	-0.308 (inactive)	-1.05 (inactive)	-0.608	-0.201	-0.0844 (inactive)	0.798	-0.334	-0.559 (inactive)	-0.051 (inactive)	-0.0596 (inactive)
CN1C(=O)C2C(C1=O)C1C=C(c3ccc(CO)cc3)C2C(C2CC2)N1Cc1sc2ccccc2c1Cl (stereo not given)	0.0076	-1.82 (inactive)	-5.41 (inactive)	-1.46 (inactive)	0.255 (inactive)	1.2 (inactive)	0.225 (inactive)	0.0618 (inactive)	-3.3	0.262	0.406 (inactive)	0.745	-1.9	-3.23 (inactive)	0.21 (inactive)	0.442 (inactive)
COC(=O)[C@@]1(Cc2ccc(OC)cc2)[C@H]2c3cc(C(=O)N(C)C)n(CCSCCO)c3C[C@H]2CN1C(=O)c1ccccc1	0.123	0.32 (inactive)	-0.415 (inactive)	-0.669 (inactive)	0.852 (inactive)	-0.459 (inactive)	0.219 (inactive)	-0.143 (inactive)	-0.409	-0.0062	0.149 (inactive)	0.504	-1.48	-5.09 (inactive)	-0.02 (inactive)	0.101 (inactive)
CCN(CC)c1ccc(N2CC=CC34O[C@@H]5/C=C\CCC(C)OC(=O)C5[C@H]3C(=O)N(CCCCCCO)[C@@H]4C2=O)cc1 (stereo not given in full)	-0.105	-0.0746 (inactive)	0.384 (inactive)	-0.788 (inactive)	-0.497 (inactive)	0.251 (inactive)	1.37 (inactive)	1.59 (inactive)	1.56	-0.0545	0.76 (inactive)	-0.0479	0.816	-5.99 (inactive)	-0.632 (inactive)	-0.767 (inactive)
C=CCNC(=O)[C@H]1[C@@H]2C(=O)O[C@@H](c3ccccc3)[C@@H](c3ccccc3)N2[C@@H](c2ccc(OCCO)cc2)[C@]12C(=O)N(C(=O)OCCOC)c1ccc(C#CC3(O)CCCCCC3)cc12	-0.162	1.33 (inactive)	-0.421 (inactive)	-1.08 (inactive)	1.79 (inactive)	2.43 (inactive)	-0.129 (inactive)	1.16 (inactive)	0.393	-0.0999	0.404 (inactive)	0.735	-1.91	-0.675 (inactive)	-0.124 (inactive)	-0.0954 (inactive)
Oc1ccc2cc[n+](Cc3cccc(OC(F)(F)F)c3)cc2c1	-0.975	0.236 (inactive)	-0.304 (inactive)	-1.09 (inactive)	0.0061 (inactive)	0.585 (inactive)	0.4 (inactive)	0.743 (inactive)	-1.07	0.202	0.143 (inactive)	0.558	0.233	-3.08 (inactive)	-0.208 (inactive)	-0.16 (inactive)
O=C1c2ccccc2[C@](Cc2ccccc2I)(C(=O)O)[C@H](c2ccc(CO)cc2)N1Cc1ccccc1C(F)(F)F	1.02	-0.874 (inactive)	0.283 (inactive)	0.833 (inactive)	-0.0528 (inactive)	0.893 (inactive)	-0.0217 (inactive)	-0.0555 (inactive)	0.0019	0.12	0.185 (inactive)	0.506	0.33	-5.85 (inactive)	-0.344 (inactive)	-0.572 (inactive)
COc1ccc(C(=O)Nc2cccc(CN3C(=O)[C@@]4(O[C@@H](CC(=O)N5Cc6ccccc6C[C@H]5CO)[C@H]([Si](C)(C)c5ccc(OC)cc5)[C@H]4C)c4ccccc43)c2)cc1	-0.79	0.147 (inactive)	-3.05 (inactive)	-4.98 (inactive)	1.42 (inactive)	1.91 (inactive)	0.978 (inactive)	0.621 (inactive)	-1.99	-0.0525	1.44 (inactive)	0.698	-2.64	-3.18 (inactive)	-0.0924 (inactive)	0.071 (inactive)
O=C1C2C=CC(C(O)c3cccc4ccccc34)N(n3cnnc3)C2C(=O)N1Cc1ccccc1 (stereo not given)	-0.447	-17.4 (active)	-1.24 (inactive)	-2.08 (inactive)	-0.128 (inactive)	-23.2 (active)	-1.24 (inactive)	-1.14 (inactive)	-1.07	-0.0421	-0.0195 (inactive)	-0.633	-0.206	-1.86 (inactive)	0.993 (inactive)	-0.055 (inactive)
